In the library only some 4.3% were active in any assay of this set; here they are far more common.
FAS-TE inh: blocks the thioesterase domain of human fatty acid synthase | recombinant FAS-TE, OMFH fluorogenic substrate, fluorescence endpoint | P49327 | actives 0.67% (n = 360,000) | inhibition, % at 15 µM | AID 602261;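 active = compounds whose normalised, plate-corrected inhibition of enzyme fluorescence in the single-dose primary screen is 50% or more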;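 also: 0% = DMSO with enzyme and 100% = substrate without enzyme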
rCAG RNA binder: binds r(CAG) RNA repeats | actives 1.3% (n = 370,000) | inhibition, % at 3 µM | r(CAG) RNA repeat, TO-PRO-1 dye displacement fluorescence;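 active = inhibition above the plate cutoff, the mean of all test compounds on that plate plus 3 SD, cut at about 35% in these data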;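 also: 0% = DMSO alone and 100% = 100 µM mitoxantrone as full dye displacement; higher means more dye released from RNA so lower well fluorescence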
NR3A LBD binder: modulators (binders) of human NR3A ligand-binding domain | NR3A LBD differential scanning fluorimetry, Tm shift; 0% = protein alone, 100% = glycine-bound protein | Tm shift relative to glycine control, % at 25 µM | actives 2.5% (n = 340,000) | AID 1259313;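 active = melting temperature shift of at least 10% of the positive control shift, at one fixed dose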
NadD block: NadD (S. aureus) enzyme inhibition. AID 602399. purified NadD enzyme, colorimetric absorbance read-out. inhibition, % at 20 µM. actives 0.78% (n = 360,000); in the data active = inhibition above about 26%
NadD conf: NadD (S. aureus) inhibition, single concentration confirmation | shares compounds with NadD block | purified S. aureus NadD, colorimetric enzyme assay | inhibition, % at 20 µM | actives 13% (n = 2,000) | AID 624309; in the data active = inhibition mostly above about 42%, no sharp cut-off; inactive = mostly below about 42%
* marks the source's active call; other numbers are inactive results; x = no result given.

SMILES	FAS-TE inh	rCAG RNA binder	NR3A LBD binder	NadD block	NadD conf
FC(F)(F)c1nnc(-c2ccccc2)nc1Sc1ccc(Cl)cc1	25	-1	-1	33*	-3
CC(=O)c1cccc(-c2ccc3c(=O)[nH]c(Nc4ccccc4)cc3c2)c1	42	29	-6	35*	23
O=C(NC1CCCCN(Cc2ccc(Cl)cc2)C1=O)c1ccc(F)cc1 (configuration not stated)	x	2	x	x	x
CC(C)NC(=O)Nc1ccc2c(c1)C(=O)N([C@@H](C)CO)C[C@@H](C)[C@H](CN(C)Cc1ccccc1)OCCCC[C@H](C)O2	-3	0	x	-7	x
O=C(CSc1nnc(-c2ccccc2)n1Cc1ccco1)Nc1ccc(Oc2ccccc2)cc1	x	5	x	x	x
CC(=O)c1ccc(-n2c(SCC(=O)c3c[nH]c4ccccc34)nc3ccccc3c2=O)cc1	23	18	16*	37*	27
O=C1CC(c2ccccc2)Oc2ccc(Cl)cc21 (configuration not stated)	14	1	0	-12	x
CC(C)C[C@H](NC(=O)c1nccs1)C(=O)N1CCC[C@H]1C(=O)NCc1ccccc1	x	1	x	x	x
COC(=O)c1ccc2c(=O)[nH]c(CN3c4ccccc4CC3C)nc2c1 (configuration not stated)	3	19	3	50*	6
O=C(CSc1nc2c(cnn2-c2ccccc2)c(=O)[nH]1)c1ccc(Cl)cc1	-4	8	-4	37*	-3
CCN(CC)CCOc1cccc(C(C)C)c1	-4	0	0	6	x
CCOc1ccc(CCN2C(=S)N([C@@H](CC(C)C)CN3CCCC3CN3C(=S)NC[C@@H]3Cc3ccc(O)cc3)C[C@@H]2Cc2ccc(O)cc2)cc1 (some centres not stated)	-92	15	34*	37*	43
COC(=O)[C@]12C[C@H](CC(=O)NCc3ccccc3)C(=O)N(CCc3ccc(OC)c(OC)c3)C1=C[C@H](C(C)C)O[C@@H]2C1CC1	x	3	x	x	x
CC(C)c1ccc(NC(=O)CSc2nc3ccsc3c(=O)n2Cc2ccc(C(=O)O)cc2)cc1	-1	33	-24	32*	46
CCSc1nnc(NC(=O)[C@@H](NC(=O)c2cccc(C)c2)C(C)C)s1	-6	1	-2	1	x
COc1ccc(-c2cc(-c3nnc4sc(-c5cccs5)nn34)[nH]n2)cc1	x	16	x	x	x
N#C/C(=C\c1coc2ccc(O)cc2c1=O)C(=O)Nc1nc2ccccc2s1	-73	-70	6	30*	42
CCn1nnnc1NCc1cccn1C	-6	14	-4	35*	22
COc1cc(OC)cc(-c2c(C#Cc3ccsc3)c3cc(-c4ccc5cc[nH]c5c4)ccc3n2C)c1	36	20	6	19	x
COC1=C[C@H](C(=O)N[C@H]2CCCC[C@@H]2NC(C)=O)[C@@]2(C)Cc3ccccc3[C@H]2CC1=O	x	10	x	x	x
O=C(Cc1ccccc1)Nc1ncnc2c1C(c1ccccc1)c1c(ccc3ccccc13)O2 (configuration not stated)	43	13	-4	32*	31
CCOc1cc(/C=N\NC(=O)Cn2nc([N+](=O)[O-])cc2C)ccc1OCc1cccc2ccccc12	17	15	-4	38*	-5
COc1ccc(-c2cc(C(=O)N/N=C/c3ccc(OC)c(COCC(F)(F)C(F)F)c3)c3ccccc3n2)c(OC)c1	16	14	2	26	x
O=C(Nc1cccc(Cl)c1)Nc1ccccc1C(=O)O	-10	13	4	-8	x
Cc1ccc(SCC(=O)Nc2cccc(C)c2)cc1	1	-2	-1	-10	x
CC1CC(C)CN(S(=O)(=O)c2ccc(C(=O)Nc3nnc(-c4cccs4)o3)cc2)C1 (configuration not stated)	13	30	2	26	x
Cc1nn(CC(=O)Nc2ccc3c(c2)nc2n3CCN(C3CCCCC3)C2)c(=O)c2ccccc12	3	14	1	32*	13
CC(CCc1ccccc1)NC(=O)COc1cc(F)ccc1[N+](=O)[O-] (configuration not stated)	23	-4	1	0	x
COCCn1c(=NC(=O)c2sc3ccccc3c2Cl)sc2cc(S(N)(=O)=O)ccc21	2	13	23*	29*	17
COc1cccc(CNC(=O)[C@H]2CCCN2C(=O)[C@H]2CCCN2C(=O)c2ccc(F)c(F)c2)c1	x	0	x	x	x

High-throughput results (PubChem)
